Our source for the growth values is the supplement of paper PMC11172423.

In experiment [1] the test system is Falciformispora senegalensis CBS197.79. Briefly: growth relative to untreated control; higher = less inhibition, active = 20 or less. The gist of the method: (§1)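 Hyphal fragments of M. mycetomatis MM55 or F. senegalensis CBS197.79 were suspended in colourless RPMI 1640 with L-glutamine and MOPS at 68–72% transmission at 660 nm. They were exposed in 96-well plates to compound at 100 or 25 µM for 7 days at 37 °C. Viability was read with MTS (2 h, 490 nm) or resazurin (600 nm). Growth is metabolic activity relative to the untreated growth control, both corrected with a medium-plus-dye blank.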

For experiment [2], the system named is Madurella mycetomatis MM55. The description is as above. The gist of the method: as §1

Consider `CCN(CCO)CCCC(C)Nc1ccnc2cc(Cl)ccc12` (stereo unspecified), for which the growth in experiment [1] (25 µM) is 109% (inactive); in experiment [1] (100 µM) it was 105% (inactive); in experiment [2] (25 µM), 85.1% (inactive); in experiment [2] (100 µM), 78.2% (inactive).

`NC1CCc2nc(-c3cccnc3)nc(Nc3ccc(C(F)(F)F)cc3)c2C1` (stereo unspecified): the growth in experiment [1] (25 µM) is 102% (inactive); in experiment [1] (100 µM), 13.8% (active); in experiment [2] (25 µM) it was 71.4% (inactive); in experiment [2] (100 µM), 5.34% (active).

Consider `CC(C)Nc1cc2c(cn1)nc(Nc1cc(Cl)cc(C#N)c1)n2C1CCNCC1`, for which the growth in experiment [1] (25 µM) is 97.8% (inactive); in experiment [1] (100 µM), 106% (inactive); in experiment [2] (25 µM), 106% (inactive); in experiment [2] (100 µM), 79.1% (inactive).

Consider `Cc1cccc(Nc2nccc(-c3cccc(C#N)c3)n2)c1`, for which the growth was 80.6% (inactive) in experiment [1] (25 µM), 89.8% (inactive) in experiment [1] (100 µM), 84.1% (inactive) in experiment [2] (25 µM) and 49.1% (inactive) in experiment [2] (100 µM).

Consider `COc1cccc(OC2CCN(C(=O)c3cc(C(C)(C)C)nn3Cc3ccccc3)CC2)c1`, for which the growth is 82.9% (inactive) in experiment [1] (25 µM), 93.8% (inactive) in experiment [1] (100 µM), 87.4% (inactive) in experiment [2] (25 µM) and 118% (inactive) in experiment [2] (100 µM).

Regarding `COc1ccc(CCNc2nccc(-c3cc(Cl)cc(C(F)(F)F)c3)n2)cc1`, the growth in experiment [1] (25 µM) was 87.1% (inactive); in experiment [1] (100 µM), 94.6% (inactive); in experiment [2] (25 µM), 110% (inactive); in experiment [2] (100 µM) it was 116% (inactive).

`CN(C)CCCN1c2ccccc2CCc2ccc(Cl)cc21`: the growth was 51.5% (inactive) in experiment [1] (25 µM), 12.5% (active) in experiment [1] (100 µM), 38.1% (inactive) in experiment [2] (25 µM) and 3.39% (active) in experiment [2] (100 µM).

`CC(C)c1cc(Oc2ccccc2)cc(C(C)C)c1NC(=S)NC(C)(C)C`: the growth in experiment [1] (25 µM) is 89.5% (inactive); in experiment [1] (100 µM), 90.7% (inactive); in experiment [2] (25 µM) it was 111% (inactive); in experiment [2] (100 µM), 166% (inactive).

Regarding `O=C(Nc1cc(Cl)cc(Cl)c1O)c1c(O)c(Cl)cc(Cl)c1Cl`, the growth in experiment [1] (25 µM) is 89.9% (inactive); in experiment [1] (100 µM) it was 12.5% (active); in experiment [2] (25 µM), 39% (inactive); in experiment [2] (100 µM), 3.21% (active).
